# The list is not random: actives were taken first. Their share in the collection is about 3.3%.
# AmpC no deterg: qHTS Inhibitors of AmpC Beta-Lactamase (assay without detergent); P00811; 330,000 tested, 0.52% active; AID 485341, 2010; Potency, µM (highest dose often 57.1 µM), for the others: top-dose activity change, negative = inhibition, hits mostly inhibitors; AmpC nitrocefin hydrolysis, absorbance 480 nm, 0.0001% Triton;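 also: plate controls were no compound for no effect and no enzyme for full effect; nearly all actives have a fitted effect of over 20% in size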
# Target sequence (P00811 whole entry, looked up): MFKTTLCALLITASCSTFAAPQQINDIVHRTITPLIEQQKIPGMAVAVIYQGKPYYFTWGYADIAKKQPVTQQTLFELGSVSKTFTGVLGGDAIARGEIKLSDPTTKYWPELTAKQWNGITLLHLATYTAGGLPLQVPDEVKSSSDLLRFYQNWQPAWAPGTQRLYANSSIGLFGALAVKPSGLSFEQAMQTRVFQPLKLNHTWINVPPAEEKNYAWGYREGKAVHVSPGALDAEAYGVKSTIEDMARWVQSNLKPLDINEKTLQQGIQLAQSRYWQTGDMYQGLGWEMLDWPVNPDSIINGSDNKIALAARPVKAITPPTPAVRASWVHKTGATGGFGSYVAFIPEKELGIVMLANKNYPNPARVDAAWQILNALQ
#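 20 mM phosphate pH 7.0 + 0.01% (detergent screen) or 0.0001% Triton X-100; 5.3 nM AmpC reagent; cpd preinc 15 min RT; nitrocefin (800 uM stock) to start; A480 q20 s × 4 min; Activity was normalised to no-enzyme and no-compound control wells.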
# TbPYK inhibitor: qHTS of Trypanosoma Brucei Inhibitors; pyruvate kinase (Trypanosoma brucei), Q57TT1; Potency, µM (titrated, usually from 76.8 µM), for the others: top-dose activity, negative = inhibition, usual class: inhibitors; 410,000 tested, 0.12% active; TbPYK enzyme, Kinase-Glo Plus ATP luminescence, 45 min; also: % is scaled to controls: 0 for no effect and ±100 for the full control effect; nearly all actives have a fitted effect of over 50% in size
#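 In this concentration-response screen, enzyme-free wells defined baseline while DMSO plates tracked drift. Each reaction combined TbPYK, substrate, compound and 130 uM ADP for 45 min at room temperature. Kinase-Glo Plus luminescence gave the signal.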
# RE007 growth inh: qHTS Assay for Inhibitors of the HIV-1 protein Vpr; S. pombe RE007 Vpr strain, BacTiter-Glo ATP luminescence, 24 h; Potency, µM (top dose mostly 92.2 µM), without a hit: at the highest dose activity change, negative = less growth, hits mostly inhibitors; 360,000 tested, 0.21% active; AID 651644, 2012; active = well fitted falling curve with a large enough effect; inconclusive = small, poorly fitted or top-dose-only effect; inactive = no such curve, though single readings can be large or run the other way; also: % is scaled to controls: 0 for no effect and ±100 for the full control effect; nearly all actives have a fitted effect of over 50% in size
#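 Fission yeast strain RE007, carrying one chromosomally integrated HIV-1 vpr copy, was seeded at OD 0.01 in PMG+AL medium with 23 nL pinned compound. After 24 h at 30 °C and 99% humidity, viability was read by BacTiter-Glo luminescence.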
# Sm TGR block: qHTS Assay for the Inhibitors of Schistosoma Mansoni Peroxiredoxins. purified TGR, DTNB reduction, TNB absorbance 405 nm. Potency, µM (top dose mostly 114 µM), without a hit: at the top dose activity change, negative = inhibition, hits mostly inhibitors. 360,000 tested, 3% active. AID 485364, 2010; also: % is scaled to controls: 0 for no effect and ±100 for the full control effect; nearly all actives have a fitted effect of over 60% in size
#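 TGR 20 nM + NADPH 100 uM (dispensed conc.), cpd preinc 15 min RT; start with NADPH (500 uM addition) then DTNB (15 mM addition). Kinetic TNB absorbance, 405 nm filter. Four-parameter Hill fit across titration.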
# AmpC inh detg: qHTS Inhibitors of AmpC Beta-Lactamase (assay with detergent); P00811; AmpC hydrolysis of nitrocefin, absorbance 480 nm, 0.01% Triton; Potency, µM (series often up to 114 µM), inactives show top-dose activity change, negative = inhibition, actives largely listed as inhibitors; 370,000 tested, 0.041% active; AID 485294, 2010;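 also: 0% = no-compound wells and -100% = no-enzyme wells; nearly all actives have a fitted effect of over 25% in size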
#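 AmpC (5.3 nM in the dispensed reagent) in 20 mM phosphate pH 7.0 with 0.01% (detergent screen) or 0.0001% Triton X-100 was preincubated with compounds for 15 min at room temperature. Nitrocefin was then added from an 800 uM solution, and hydrolysis was followed at 480 nm.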
# SARS PLP yeast: qHTS of Yeast-based Assay for SARS-CoV PLP; 330,000 tested, 0.19% active; S. cerevisiae expressing SARS-CoV PLpro, growth rescue; AID 485353, 2010; Potency, µM (series often up to 32.9 µM), inactives show at the highest dose activity, positive = growth rescue, most hits filed as activators; calls by dose curve; also: 0% is about no effect; nearly all actives have a fitted effect of over 55% in size
# * hit, by the source's call; u = inconclusive; x = no result shown; [ ] = another dose, or the depositor's remark. Unless noted, calls follow the shape of the dose curve; as a rule, active = well fitted curve in the direction sought with a large enough effect; inconclusive = small, poorly fitted or top-dose-only effect, or another doubt; inactive = no such curve, though single readings can be large; an effect the other way counts as inactive or inconclusive. Potency is read from the fitted curve at half-maximal effect.
SMILES,AmpC no deterg,TbPYK inhibitor,RE007 growth inh,Sm TGR block,AmpC inh detg,SARS PLP yeast
Cc1ccc(C)c(-c2csc(NC(=O)C3=COCCO3)n2)c1,-15%,-1%,25µM*,0%,-11%,-33%
CCOP(=O)(OCC)/C(C#N)=C/c1ccc([N+](=O)[O-])cc1,83%,-1%,-16%,-34%,2%,-3%
CCOc1ccc(NC(=O)CN2C(C(=O)OC)=C(c3ccccc3)c3cc(Cl)ccc3S2(=O)=O)cc1,x,1%,x,8%,9%,x
Cc1cccc(C)c1NC(=O)CCCCCC1NC(=O)NC1C (stereo not given),-15%,-3%,-7%,25µM*,-6%,0%
Cc1ccc(-c2nc(CN(C)C3CCOCC3)c(C)o2)s1,2%,-7%,-4%,-35%,4%,1%
FC(F)(F)c1ccc2c(c1)ncc1c(-c3ccccc3)nn(-c3ccccc3)c12,x,4%,x,5%,1%,x
COc1ccc(N2C(=O)CC(Sc3nc4ccccc4s3)C2=O)cc1 (stereo not given),-19%,-5%,-22%,22µM*,1%,-6%
N#CC1=C2SCN(c3ccccc3)CN2C(=O)CC1c1cccs1 (stereo not given),-39%,u,-13%,u,-2%,2%
Cc1cccc(NC(=O)CNC(=O)Cn2ncc(Cl)c(Cl)c2=O)c1C,-21%,-8%,-15%,x,x,8%
CCOc1ccc2nc(N3CCCC(C(=O)NCCCN4CCOCC4)C3)sc2c1 (stereo not given),3.2µM*,-4%,-8%,5%,u,-1%
O=C(NC1(O)C(=O)c2ccccc2C1=O)c1ccccc1,-5%,-5%,9%,-13%,u,3%
Cc1nnc(NC(=O)C2CCN(S(=O)(=O)c3cc([N+](=O)[O-])ccc3Cl)CC2)o1,-21%,-5%,-1%,35µM*,1%,-3%
COc1ccc(CC(=O)OCCc2cc3cc(OC)c(OC)cc3c(=O)o2)cc1,40%,-6%,7%,7.1µM*,-6%,-5%
O=C(CN1CCCN(S(=O)(=O)c2ccc(F)cc2)CC1)Nc1cccc(F)c1,10%,9%,-15%,40µM*,u,0%
CN(C)c1ccc(C(=O)NCc2ccc3c(c2)CCN3C(=O)c2ccccc2)cc1,x,2%,x,-2%,3%,x
C/C=C/C(=O)OCC(=O)Nc1ccc(C)c(S(=O)(=O)N(C)C)c1,-9%,-3%,-18%,45µM*,2%,-7%
COc1cc2nc(SCC(=O)Nc3cccc(C)c3)n3nc(-c4ccccc4)nc3c2cc1OC,x,1%,x,-7%,-1%,x
CCCS(=O)(=O)c1c(S(=O)(=O)CCC)c2c3ccccc3ccn2c1C(=O)OC,162%,-10%,-7%,u,-3%,-6%
O=C(NCc1cccn1Cc1ccccc1)Nc1ccc(Br)cc1F,x,1%,x,-7%,-7%,x
COC(=O)CCC(=O)OC1(C)C(=O)C2=COC(c3ccc(OC)cc3)=CC2=C(Br)C1=O (stereo not given),-28%,-12%,u,7.9µM*,-1%,-3%
O=S(=O)(O)c1cccc(N=Nc2c(O)ccc3ccccc23)c1,-22%,-12%,-20%,20µM*,-8%,-1%
COc1nccnc1NS(=O)(=O)c1ccc(NC(=S)NC(=O)c2ccc(F)cc2)cc1,-27%,-8%,-4%,45µM*,5%,-21%
COc1ccccc1NC(=O)c1nn(C)c2c1CS(=O)(=O)c1ccccc1-2,x,2%,x,2%,14%,x
CC/C=C\C/C=C\C/C=C\CCCCCCCC(=O)O,61%,-11%,-8%[18.4 µM],35µM*,u,x
COc1ccc(NC(=O)c2cc(C(C)=O)n3ccccc23)cc1,x,-2%,x,3%,2%,x
SMILES,AmpC no deterg,TbPYK inhibitor,RE007 growth inh,Sm TGR block,AmpC inh detg,SARS PLP yeast
CC(C)[C@@]1(NC(=O)[C@@H]2C=C3c4cccc5[nH]cc(c45)C[C@H]3N(C)C2)O[C@@]2(O)[C@@H]3CCCN3C(=O)[C@H](Cc3ccccc3)N2C1=O,58%,x,x,8.9µM*,-11%,-4%
Cc1cc(=O)[nH]c(N/N=C2/CCCC/C2=C\c2ccccc2)n1,-16%,-6%,-12%,22µM*,0%,6%
O=C(CSc1nc(-c2ccc(F)cc2)cc(C(F)(F)F)n1)NCc1ccccc1,x,-3%,x,0%,31%,x
Cc1ccc(NC(=O)COC(=O)c2ccc(Cl)cc2)cc1S(=O)(=O)N(C)C,-29%,-4%,-7%,1%,6%,2%
COc1ccc(-c2nc(CS(=O)CC(=O)NC3CCCC(C)C3C)c(C)o2)cc1OC (stereo not given),130%,0%,-1%,13µM*,-4%,13%
O=C(NC(=S)Nc1ccc(CN2CCOCC2)cc1)c1cccc(F)c1,21%,-2%,-13%,u,-8%,-6%
O=c1cc2oc3cc(O)c(O)cc3c(-c3ccccc3O)c-2cc1O,16µM*,-20%,x,8.9µM*,1%,5%
CC(=O)Nc1ccc2nc(-c3ccc(Br)o3)[nH]c2c1,-16%,-23%,-5%,25µM*,-6%,1%
COc1ccc(OC)c(NC(=O)N2CCN(Cc3nc4ccc(C)cc4o3)CC2)c1,x,-7%,x,4%,0%,x
O=C(O)c1ccccc1C(=O)NNc1ccc(F)cc1,-22%,-2%,299%,50µM*,1%,1%
COc1ccc(-c2nn(-c3ccccc3)cc2C(=O)O)cc1,-12%,2%,3%,0%,u,3%
Cn1c(SCC(=O)Nc2ccc(Cl)cc2F)nnc1-c1ccco1,0%,4%,4%,35µM*,-3%,0%
COc1ccc(NC(=S)NC(=O)c2ccc(Br)o2)cc1,-6%[2.29 µM],2%,5%,8.9µM*,-5%,-1%
CCOc1ccccc1NC(=O)Cn1nc(-c2ccco2)ccc1=O,-34%,-17%,19%,16µM*,-12%,-1%
Nc1c(C(=O)NCc2ccco2)c2nc3ccccc3nc2n1CCN1CCOCC1,110%,-12%,0%,25µM*,4%,3%
O=C(NCCOCCO)C(=O)Nc1c2c(nn1-c1ccc(F)cc1)CSC2,x,-1%,x,-18%,0%,x

# Source: PubChem BioAssay
